Values joined by “and” are separate entries in the source; they are usually repeats but may differ in a detail not shown here. Identical values can stand only once. Records with an inconclusive call do not appear. Active and inactive are the calls of the source. Unless noted, calls come from the whole dose curve; as a rule, active = well fitted curve in the direction sought with a large enough effect; inconclusive = small, poorly fitted or top-dose-only effect, or another doubt; inactive = no such curve, though single readings can be large; an effect the other way counts as inactive or inconclusive.
How the values were obtained:
[1] = qHTS assay for environmental chemicals that activate the Aryl hydrocarbon Receptor (AhR) signaling pathway (AID 651777); details: 1A2-DRE human hepatoma cells, luciferase, 24 h; stronger effect = higher value; note: % of control where 0% means no effect; nearly all actives have a fitted effect of over 15% in size
How it was run: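 Induction of CYP1A2 transcription through AhR is detected by luciferase in 1A2-DRE hepatoma cells. Compounds or DMSO act for 24 hr at 37 C before a 30 min One-Glo step at room temperature.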

[2] = target: Peroxisome proliferator-activated receptor alpha (Homo sapiens) (UniProt Q07869); assay: qHTS assay for small molecule agonists of the peroxisome proliferator-activated receptor alpha (PPARalpha) signaling pathway (AID 651778); details: PathHunter PPARalpha complementation, chemiluminescence, 6 h; stronger effect = higher value; note: % of control where 0% means no effect
Chain of Peroxisome proliferator-activated receptor alpha (Homo sapiens) (Q07869 whole entry, looked up): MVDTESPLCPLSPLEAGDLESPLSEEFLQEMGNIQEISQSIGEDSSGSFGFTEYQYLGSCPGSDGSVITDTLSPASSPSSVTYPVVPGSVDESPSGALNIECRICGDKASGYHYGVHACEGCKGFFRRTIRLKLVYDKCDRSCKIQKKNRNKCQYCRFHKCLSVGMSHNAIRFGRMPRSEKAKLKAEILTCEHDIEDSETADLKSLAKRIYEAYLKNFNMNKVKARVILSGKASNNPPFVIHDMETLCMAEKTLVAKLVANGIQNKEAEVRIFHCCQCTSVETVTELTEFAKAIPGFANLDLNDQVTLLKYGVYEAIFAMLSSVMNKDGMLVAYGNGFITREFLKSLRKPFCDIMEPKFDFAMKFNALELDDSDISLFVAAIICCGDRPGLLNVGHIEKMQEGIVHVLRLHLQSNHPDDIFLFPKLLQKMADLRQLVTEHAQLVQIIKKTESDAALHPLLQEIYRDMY
How it was run: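 Chemiluminescence from complemented enzyme reported PPARalpha activation in cells after 6 hr of compound treatment at 37 C. The detection reagent was incubated for 60 min at room temperature, and compounds were scored as agonists.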

[3] = target: Nuclear receptor ROR-gamma (Homo sapiens) (UniProt P51449); assay: qHTS assay for small molecule antagonists of the retinoid-related orphan receptor gamma (ROR-gamma) signaling pathway (AID 651802); details: ROR-gamma antagonist cell reporter assay; series mostly up to 92.2 µM;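 note: CHO cells with doxycycline-induced ROR-gamma expression; luciferase reporter luminescence driven by ROR response element; % is set by controls: 0 for no effect and ±100 for the full control effect; nearly all actives have a fitted effect of over 60% in size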
Chain of Nuclear receptor ROR-gamma (Homo sapiens) (P51449 whole entry, looked up): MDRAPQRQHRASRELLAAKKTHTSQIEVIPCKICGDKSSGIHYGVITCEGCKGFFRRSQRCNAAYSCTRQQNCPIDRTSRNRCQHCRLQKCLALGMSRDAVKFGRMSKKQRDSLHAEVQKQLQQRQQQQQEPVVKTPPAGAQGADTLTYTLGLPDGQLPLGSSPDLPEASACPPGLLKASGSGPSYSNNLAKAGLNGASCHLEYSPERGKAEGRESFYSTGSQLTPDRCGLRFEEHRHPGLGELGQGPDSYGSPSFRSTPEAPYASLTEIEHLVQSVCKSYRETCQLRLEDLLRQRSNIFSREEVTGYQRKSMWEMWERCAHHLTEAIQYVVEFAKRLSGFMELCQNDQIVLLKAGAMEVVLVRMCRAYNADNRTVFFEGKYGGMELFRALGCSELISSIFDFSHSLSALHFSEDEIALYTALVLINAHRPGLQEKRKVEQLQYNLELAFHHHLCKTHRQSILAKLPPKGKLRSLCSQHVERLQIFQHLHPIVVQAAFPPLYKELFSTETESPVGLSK
How it was run: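 Luminescence (One-Glo, 30 min RT) measured 16 h after compound addition and doxycycline induction at 37C. Reporter: RORE-luciferase under TET-inducible ROR-gamma in CHO cells.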

[4] = target: Arylsulfatase A (Homo sapiens) (UniProt P15289); assay: qHTS screen for enhancers of Arylsulfatase A (ASA1): LOPAC Validation Assay (AID 720538); details: ASA enzyme activity, LOPAC qHTS enhancer assay; series mostly up to 57.5 µM
Chain of Arylsulfatase A (Homo sapiens) (P15289 whole entry, looked up): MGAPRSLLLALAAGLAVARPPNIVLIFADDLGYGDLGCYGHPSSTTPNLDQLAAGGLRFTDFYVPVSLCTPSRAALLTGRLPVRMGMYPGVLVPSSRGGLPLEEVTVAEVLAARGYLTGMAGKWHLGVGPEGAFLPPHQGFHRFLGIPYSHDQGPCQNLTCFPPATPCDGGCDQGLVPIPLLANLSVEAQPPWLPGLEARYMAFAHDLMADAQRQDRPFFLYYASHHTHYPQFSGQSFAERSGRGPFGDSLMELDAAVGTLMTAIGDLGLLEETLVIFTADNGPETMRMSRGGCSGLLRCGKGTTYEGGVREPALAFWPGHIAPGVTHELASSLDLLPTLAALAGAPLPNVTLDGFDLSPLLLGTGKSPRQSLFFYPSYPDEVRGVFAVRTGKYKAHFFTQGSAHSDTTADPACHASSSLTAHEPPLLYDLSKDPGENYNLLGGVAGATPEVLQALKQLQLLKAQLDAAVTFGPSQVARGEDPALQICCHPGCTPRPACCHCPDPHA
How it was run: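 MLD patient fibroblasts (SV40, ASA-I179S), 1536-well; adhere 6 hrs; cpd 48h, 37 degree C, 5% CO2; pNCS 0.5mM final in lysis buffer, 14h RT; stop 1N NaOH final; fluor. Ex525/Em598.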

[5] = qHTS for compounds that reverse cellular toxicity of Amyloid beta (A-beta) peptide in yeast: LOPAC Validation Assay (AID 720559); details: yeast expressing A-beta; series mostly up to 46.1 µM;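 note: plate controls were DMSO for no effect and equimolar ferric chloride plus clioquinol rescue for full effect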
How it was run: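 Medium dispensed, compounds pinned, A-beta yeast suspension added; plates held at 30 C for 48 hr; absorbance measured at 600 nm to gauge growth; values scaled between DMSO and FeCl3/clioquinol (equimolar) controls.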

[6] = qHTS for Activators of Parkin Expression: LOPAC Validation Assay (NLuc Reporter) (AID 720572; note: potency is the fitted concentration of half-maximal effect); details: Parkin promoter NanoLuc reporter cells, luminescence; series mostly up to 46.1 µM
How it was run: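 Compound effects on Parkin promoter activity were measured as NanoLuc luminescence after 24 h at 37 C. The neuronal reporter line also carried FLuc, which was read first. LOPAC compounds were tested at 7 concentrations, with normalization to DMSO (0%) and positive control (100%).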

[7] = qHTS for Activators of Parkin Expression: LOPAC Validation Assay (FLuc Reporter) (AID 720573); details: Cell line, PRKN promoter firefly luciferase reporter, vehicle wells = 0, positive control = 100%; series mostly up to 46.1 µM
How it was run: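 Cells seeded, 24 h; compounds pinned, 7-pt dose response; 24 h at 37 C/5% CO2; volume reduced; FLuc reagent 10 min RT; luminescence read. Normalization: DMSO = 0, positive control = 100%.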

[8] = qHTS assay for small molecule agonists of the antioxidant response element (ARE) signaling pathway measured by Nrf2-dependant transcriptional activity (AID 720636; active = well fitted curve in the direction sought with a large enough effect in the repeat runs; an effect the other way counts as inactive or inconclusive;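 note: HepG2 cells with an ARE-driven luciferase reporter; % of control where 0% means no effect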); details: ARE-luc HepG2, Nrf2 luciferase reporter, 16 h; series mostly up to 92.4 µM
How it was run: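 We exposed ARE-luc HepG2 cells, seeded in assay medium with 1% dialyzed FBS and allowed 6 hr to adhere, to test compounds overnight (16 hr, 37 C) before measuring luciferase with ONE-Glo.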

[9] = qHTS assay for small molecule antagonists of the retinoid-related orphan receptor gamma (ROR-gamma) signaling pathway - cell viability counter screen (AID 720652; active = well fitted curve in the direction sought with a large enough effect in the repeat runs; an effect the other way counts as inactive or inconclusive;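 note: CHO reporter cells with doxycycline-induced ROR-gamma expression; compound exposure lasted 16 hr before ATP read; % is set by controls: 0 for no effect and ±100 for the full control effect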); details: RORgamma reporter cell line viability counter screen; series mostly up to 92.2 µM
How it was run: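 Cytotoxicity counter screen: intracellular ATP (CellTiter-Glo luminescence) measured in the doxycycline-induced CHO RORE-luciferase reporter line after 16 hr compound exposure at 37 C, 5% CO2.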

[10] = qHTS assay for small molecule agonists of the antioxidant response element (ARE) signaling pathway measured by Nrf2-dependant transcriptional activity - cell viability counter screen (AID 720653; active = well fitted curve in the direction sought with a large enough effect in the repeat runs; an effect the other way counts as inactive or inconclusive; note: % is set by controls: 0 for no effect and ±100 for the full control effect); details: ARE-bla HepG2 viability, CellTiter-Glo ATP luminescence, 16 h; stronger effect = lower value
How it was run: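 Cytotoxicity counter screen: intracellular ATP quantified by CellTiter-Glo luminescence in the same ARE-bla HepG2 plates, after 16 h compound exposure and a 2 h beta-lactamase substrate step.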

[11] = target: T1, Hexokinase-4 (Homo sapiens) + Glucokinase regulatory protein (Homo sapiens) (UniProt P35557+Q14397); assay: qHTS assay for inhibitors of recombinant human GCK-GKRP interaction: Diaphorase-coupled assay (AID 743205); details: G6PDH/diaphorase resorufin fluorescence; series mostly up to 57.5 µM
T1 sequence (P35557 whole entry, looked up): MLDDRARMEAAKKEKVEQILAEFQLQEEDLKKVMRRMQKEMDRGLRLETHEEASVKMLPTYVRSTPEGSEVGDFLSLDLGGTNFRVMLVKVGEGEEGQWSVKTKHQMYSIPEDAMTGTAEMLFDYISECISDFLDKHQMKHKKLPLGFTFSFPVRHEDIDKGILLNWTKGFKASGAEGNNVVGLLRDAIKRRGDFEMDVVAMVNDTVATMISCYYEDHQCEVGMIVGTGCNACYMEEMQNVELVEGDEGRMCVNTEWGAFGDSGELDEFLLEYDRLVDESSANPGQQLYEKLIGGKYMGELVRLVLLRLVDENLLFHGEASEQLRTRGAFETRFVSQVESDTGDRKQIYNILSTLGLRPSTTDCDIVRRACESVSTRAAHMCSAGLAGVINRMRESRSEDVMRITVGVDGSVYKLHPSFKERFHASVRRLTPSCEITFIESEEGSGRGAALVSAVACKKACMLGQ
T1 sequence (Q14397 whole entry, looked up): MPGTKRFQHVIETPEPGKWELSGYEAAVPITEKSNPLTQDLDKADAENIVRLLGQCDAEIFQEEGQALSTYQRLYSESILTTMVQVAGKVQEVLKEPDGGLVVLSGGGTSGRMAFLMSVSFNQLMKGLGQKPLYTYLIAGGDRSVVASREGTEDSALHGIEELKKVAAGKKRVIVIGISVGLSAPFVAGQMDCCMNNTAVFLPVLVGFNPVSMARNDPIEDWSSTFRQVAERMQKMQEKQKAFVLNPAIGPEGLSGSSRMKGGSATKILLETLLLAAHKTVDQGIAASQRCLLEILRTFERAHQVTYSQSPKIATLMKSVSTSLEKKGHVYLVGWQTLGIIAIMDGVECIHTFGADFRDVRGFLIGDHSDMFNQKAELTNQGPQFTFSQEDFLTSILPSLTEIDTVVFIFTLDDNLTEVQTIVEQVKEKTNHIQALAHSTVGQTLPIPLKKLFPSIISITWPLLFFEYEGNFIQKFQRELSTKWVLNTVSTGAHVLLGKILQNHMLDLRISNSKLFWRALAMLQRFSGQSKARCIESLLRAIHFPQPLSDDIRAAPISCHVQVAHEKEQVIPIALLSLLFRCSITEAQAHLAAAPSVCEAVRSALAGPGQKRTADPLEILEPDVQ
How it was run: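 25 mM Hepes pH 7.6, 5 mM glucose, 0.4 mM ATP, 4 U/ml G6PDH; 10 nM each GST-GCK/FLAG-GKRP. Kinetic fluorescence read, 1/min × 30 min. Normalized: DMSO ± enzyme = max/min.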

[12] = target: T1, Hexokinase-4 (Homo sapiens) + Glucokinase regulatory protein (Homo sapiens); assay: qHTS assay for inhibitors of recombinant human GCK-GKRP interaction: ADP-Glo assay (AID 743206); details: ADP-Glo luminescence, 60 min, 0% = vehicle-only wells with enzyme present; series mostly up to 76.9 µM;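 note: plate controls were DMSO plus enzyme for no effect and no enzyme for full effect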
How it was run: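 Pin-transferred compounds meet a 15 nM GST-GCK/15 nM FLAG-GKRP/2 uM S6P mix (dispense concentrations). ATP is then added to 0.4 mM final with 5 mM glucose, and the reaction runs 60 min at room temperature. ADP is quantified luminescently.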

[13] = target: T1, Hexokinase-4 (Homo sapiens) + Glucokinase regulatory protein (Homo sapiens); assay: qHTS assay for inhibitors of recombinant human GCK-GKRP interaction: HTRF assay (AID 743207); details: recombinant GCK-GKRP HTRF binding, 60 min, with sorbitol-6-phosphate; series mostly up to 57.5 µM;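 note: 0% = DMSO with GCK present and -100% = DMSO wells lacking GCK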
How it was run: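 5 nM GST-GCK + 5 nM FLAG-GKRP + 2 uM S6P, pH 7.1 buffer (25 mM Hepes, 2 mM MgCl2, 25 mM KCl, 1 mM DTT, Tween/BSA); pin-transferred cpd; anti-FLAG XL665/anti-GST K; 60 min RT; HTRF.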

[14] = qHTS Assay for Identifying Gametocytocidal Compounds (AID 743244); note: potency is the fitted concentration of half-maximal effect;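 for max response: % is set by controls: 0 for no effect and ±100 for the full control effect; actives lower the fluorescent signal which means gametocytes are killed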; details: P. falciparum 3D7 stage III-V gametocytes, alamarBlue, 72 h; max response: stronger effect = lower value
How it was run: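 Compounds are pinned into medium, gametocytes (stage III–V, 3D7, 20,000 cells/well) added, and plates held 72 h at 37 °C in 5% CO2. AlamarBlue follows for 24 h before fluorescence reading.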

[15] = qHTS assay for cell viability of HEK293 cells (AID 743288); details: ATP luminescence (CellTiter-Glo), 18 h; max response: stronger effect = lower value; note: nearly all actives have a fitted effect of over 50% in size; note: potency is the fitted concentration of half-maximal effect; for max response: % is set by controls: 0 for no effect and ±100 for the full control effect
How it was run: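 Viable-cell counts were inferred from luciferase-based ATP content in HEK293 cells seeded at 2,000/well, pre-incubated ≥5 h, then dosed with DMSO-solubilised compounds for 18 h at 37 C.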

[16] = qHTS assay for cell viability of the p53RE-bla HCT-116 cell line (AID 743292); details: p53RE-bla HCT-116 viability, ATP luminescence, 16 h; series mostly up to 95 µM; note: % is set by controls: 0 for no effect and ±100 for the full control effect; nearly all actives have a fitted effect of over 55% in size
How it was run: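 In this qHTS counter-screen, metabolically competent p53RE-bla HCT-116 cells were counted via their ATP content. Compounds were applied for 16 h at 37 C and luciferase-coupled luminescence was measured.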

[17] = target: Tyrosine-protein kinase Yes (Homo sapiens) (UniProt P07947); assay: qHTS for small molecule inhibitors of Yes1 kinase: Primary Screen (AID 686947); details: Yes1 kinase biochemical qHTS inhibition; series mostly up to 76.9 µM; note: nearly all actives have a fitted effect of over 60% in size; note: potency is the fitted concentration of half-maximal effect
Chain of Tyrosine-protein kinase Yes (Homo sapiens) (P07947 whole entry, looked up): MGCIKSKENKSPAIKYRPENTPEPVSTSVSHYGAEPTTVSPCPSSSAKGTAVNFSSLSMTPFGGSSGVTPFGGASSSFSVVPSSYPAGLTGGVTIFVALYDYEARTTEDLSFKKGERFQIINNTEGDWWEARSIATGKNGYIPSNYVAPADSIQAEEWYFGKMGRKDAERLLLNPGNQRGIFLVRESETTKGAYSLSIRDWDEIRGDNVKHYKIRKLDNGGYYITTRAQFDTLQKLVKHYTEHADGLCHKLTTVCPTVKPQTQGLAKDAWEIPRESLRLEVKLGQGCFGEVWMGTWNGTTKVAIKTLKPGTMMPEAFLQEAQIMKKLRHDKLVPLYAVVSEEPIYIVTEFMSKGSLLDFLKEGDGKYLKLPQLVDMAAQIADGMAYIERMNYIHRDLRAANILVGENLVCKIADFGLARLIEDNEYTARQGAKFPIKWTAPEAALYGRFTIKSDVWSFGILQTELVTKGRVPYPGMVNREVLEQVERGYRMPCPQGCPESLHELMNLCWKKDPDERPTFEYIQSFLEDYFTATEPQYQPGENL
How it was run: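 ADP-Glo luminescence reports ADP formed by 4 nM Yes1 phosphorylating poly(E4Y) (0.3 mg/mL) with 0.1 mM ATP for 60 min at room temperature, following 20 min compound preincubation; normalised between DMSO wells with and without enzyme.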

[18] = qHTS for small molecule inhibitors of Yes1 kinase: Counter Assay (AID 686950); details: series mostly up to 76.9 µM;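 note: no kinase present so only ADP-Glo detection of a fixed ADP amount is tested; luminescence from ADP-Glo reporting ADP in a fixed ATP and ADP mixture; 0% = DMSO wells with ATP plus ADP and -100% = ATP-only wells without ADP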
How it was run: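 ADP-Glo luminescence read after a 60 min room-temperature incubation of compound with an ATP/ADP mix (0.08 mM/0.02 mM) and no kinase, following a 20 min compound preincubation. Signal scaled between ATP+ADP (max) and 0.1 mM ATP-only (min) wells; Tris pH 7.5, Mg2+, DTT.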

[19] = qHTS profiling for inhibitors of Plasmodium falciparum (3D7) proliferation (AID 743322; call rule not given here;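 note: infected erythrocytes exposed to compound for 72 h before lysis; 100% = DMSO vehicle wells and 0% = 0.29 µM artemisinin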); details: P. falciparum 3D7 proliferation; at 28.7 µM (top of the series) unless noted
How it was run: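 Parasite DNA was quantified by SYBR Green I fluorescence (ex 485, em 535 nm) after overnight lysis in saponin/Triton buffer at room temperature. Cultures at 0.3% parasitemia and 2.5% hematocrit were first exposed to compound for 72 h at 37 C; signals were normalised to artemisinin (0.29 uM) and vehicle wells.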

[20] = qHTS profiling for inhibitors of Plasmodium falciparum (DD2) proliferation (AID 743323; call rule not given here); details: lower = more inhibition; at 28.7 µM (top of the series) unless noted
How it was run: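 P. falciparum Dd2-infected erythrocytes (0.3% parasitemia, 2.5% hematocrit) exposed 72 h at 37 C, 5% CO2. Lysis with SYBR Green, overnight at room temperature, fluorescence 485/535 nm; normalized to 0.29 uM artemisinin and DMSO.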

CC(=O)Oc1ccccc1C(=O)O
inactive: activation [1] 0.977% and -1.01% and -0.15% | max response [2] -3.17% and 6.24% and -1.09% | outcome [3] | outcome [4] | outcome [5] | Potency [6] | outcome [7] | outcome [8] | outcome [9] | max response [10] -2.6% and -0.828% and 18.8% | outcome [11] | outcome [12] | outcome [13] | max response [14] -2.57% and 13.2% | max response [15] -2.25% and -4.16% and -2.23% | Potency [16]

CC1(C)SCCN(S(=O)(=O)c2ccc(OCC#CCO)cc2)[C@@H]1C(=O)NO
inactive: Potency [17] | outcome [18] | max response [14] 1.92%
107%: remaining parasite growth % (stronger effect = lower value) [19]
104%: activity, percent of control [20]

Cc1oncc1C(=O)Nc1ccc(C(F)(F)F)cc1
104% and 91.9%: remaining parasite growth % (stronger effect = lower value) [19]
inactive: Potency [17] | outcome [18] | outcome [11] | outcome [13] | max response [14] 50.5% and -6.39% and -7.89%
94.9% and 88.9%: activity, percent of control [20]

NC(N)=NC(=O)c1nc(Cl)c(N)nc1N
inactive: activation [1] 6.31% | max response [2] -5.82% | outcome [3] | Potency [17] | outcome [18] | outcome [5] | Potency [6] | outcome [7] | outcome [8] | outcome [9] | max response [10] -15% | outcome [11] | outcome [13] | max response [15] -10.2% | Potency [16]

O=c1[nH]cnc2[nH]ncc12
inactive: activation [1] -0.722% | max response [2] -0.201% | outcome [3] | outcome [4] | outcome [5] | Potency [6] | outcome [7] | outcome [8] | outcome [9] | max response [10] -4.44% | outcome [11] | outcome [13] | max response [15] 10.5% | Potency [16]

Nc1nc2ccc(OC(F)(F)F)cc2s1
inactive: Potency [17] | outcome [18] | outcome [5] | Potency [6] | outcome [11] | outcome [13] | max response [14] 5.46% and 13.2%
105%: remaining parasite growth % (stronger effect = lower value) [19] | activity, percent of control [20]

Cn1cnc([N+](=O)[O-])c1Sc1ncnc2nc[nH]c12
inactive: activation [1] -4.71% and -5.39% | max response [2] -2.81% and -2.18% | outcome [5] | Potency [6] | outcome [7] | outcome [8] | outcome [9] | outcome [11] | outcome [13]
active: Potency [14] 39.8 µM and 1.26 µM | Potency [15] 4.47 µM and 5.01 µM

O=C(O)c1ccc(-c2c[nH]c3ccc(-c4ccccc4)cc23)cc1C1CCCC1
-0.426%: remaining parasite growth % (stronger effect = lower value) [19]
active: Potency [17] 1.54 µM
0.0014%: activity, percent of control [20]
inactive: outcome [18] | max response [14] 15.6%

O=C(Nc1nc2ccccc2n1CCN1CCOCC1)c1cccc([N+](=O)[O-])c1
inactive: Potency [17] | outcome [18] | outcome [4] | outcome [5] | Potency [6] | outcome [11] | outcome [13]

Cn1cnc2c(F)c(Nc3ccc(Br)cc3Cl)c(C(=O)NOCCO)cc21
90.2%: activity, percent of control [20]
inactive: Potency [17] | outcome [18] | max response [14] 17.6%
91.2%: remaining parasite growth % (stronger effect = lower value) [19]

CNC[C@H](O)c1cccc(O)c1
inactive: activation [1] -0.659% | max response [2] -0.749% | outcome [4] | outcome [5] | Potency [6] | outcome [7] | outcome [8] | max response [10] -6.42% | outcome [11] | outcome [13] | max response [14] -1.17% and 7.6% | max response [15] -12.3% | Potency [16]

O=C1CCC(N2C(=O)c3ccccc3C2=O)C(=O)N1 (stereo unspecified)
inactive: activation [1] -0.0215% | max response [2] -0.602% | outcome [4] inactive; inhibitor; fitted 0.0301 uM | outcome [5] | Potency [6] | outcome [7] | outcome [8] | max response [10] 1.28% | outcome [11] | outcome [13] | max response [14] 18.1% and 27% | max response [15] -7.06% | Potency [16]

COc1c(Cl)cc2c([nH]c3cnccc32)c1NC(=O)c1cccnc1C
108%: activity, percent of control [20]
107%: remaining parasite growth % (stronger effect = lower value) [19]
inactive: Potency [17] | outcome [18] | max response [14] 20.9%

CCC(C)N(C)C(=O)c1cc2ccccc2c(-c2ccccc2Cl)n1 (stereo unspecified)
80.9%: activity, percent of control [20]
active: Potency [6] 20.6 µM
86.5%: remaining parasite growth % (stronger effect = lower value) [19]
inactive: Potency [17] | outcome [18] | outcome [4] | outcome [5] | outcome [7] | outcome [11] | outcome [13] | max response [14] 24.9%

Reference: PubChem BioAssay (NCATS)
